SMARCA2 act = SMARCA2 (BRM) function activators, primary screen, cell-based, luminescence, high throughput | activation, % at 9.1 µM | 370,000 compounds, 1% hits | MG213 cells, MMTV-luciferase reporter, dexamethasone, overnight; in the data active = activation above about 7.8%;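 also: 0% = vehicle wells and 100% = reference activator wells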
FGF22 binding = binders of human FGF22 protein, primary screen, FGF22 synaptogenesis inhibitor project, biophysical, thermal shift, single point | Fibroblast growth factor 22 (Homo sapiens), Q9HCT0 | recombinant FGF22 thermal shift, SYPRO orange fluorescence; percent of sucrose octasulfate shift, DMSO zero | activity (Tm shift, normalised), % at 9.99 µM | 340,000 compounds, 1.5% hits | AID 651658, 2012;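 active = mean Tm shift, scaled 0 neutral to 100 positive control, at about 1.3% or above, every replicate too, limit read from the data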
AF4-AF9 inh = inhibitors of AF4 peptide binding to AF9, primary screen, biochemical, AlphaScreen, biotin-AF4 peptide, FLAG-AF9, single point; Protein AF-9 (Homo sapiens), P42568; inhibition, % at 10 µM; 350,000 compounds, 0.47% hits; AID 651704, 2012;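 active = every replicate reaching a set inhibition limit, whatever the replicate mean, cut at about 25% in these data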;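 also: 0% = plate neutral control median and 100% = total signal loss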
Target sequence (P42568 whole entry, looked up): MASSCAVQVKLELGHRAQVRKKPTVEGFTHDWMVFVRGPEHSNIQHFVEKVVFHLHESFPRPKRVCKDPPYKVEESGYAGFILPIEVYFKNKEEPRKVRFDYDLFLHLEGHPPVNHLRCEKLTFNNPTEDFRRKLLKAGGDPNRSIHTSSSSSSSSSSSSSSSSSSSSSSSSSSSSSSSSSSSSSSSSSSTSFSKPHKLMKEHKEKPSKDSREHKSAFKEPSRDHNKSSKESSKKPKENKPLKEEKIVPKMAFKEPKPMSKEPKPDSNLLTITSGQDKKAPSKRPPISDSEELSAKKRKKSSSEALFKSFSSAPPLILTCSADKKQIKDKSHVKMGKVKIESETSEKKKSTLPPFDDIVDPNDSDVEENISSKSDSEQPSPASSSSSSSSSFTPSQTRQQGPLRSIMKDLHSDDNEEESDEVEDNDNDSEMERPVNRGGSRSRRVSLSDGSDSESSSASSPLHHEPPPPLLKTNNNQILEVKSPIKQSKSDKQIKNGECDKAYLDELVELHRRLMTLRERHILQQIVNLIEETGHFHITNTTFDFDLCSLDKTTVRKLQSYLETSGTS
MITF TRPM1 HTS = activators of MITF-driven TRPM1 promoter reporter, primary screen, cell-based, SK-MEL-5, luciferase, single point. 300,000 compounds, 0.75% hits. activation, % at 12.5 µM. SK-MEL-5 TRPM1-promoter luciferase, 24 h; % of positive control, neutral wells = 0. AID 588334, 2011;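 active = mean activation of at least 80% with every replicate also reaching 80%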;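 also: 0% = neutral control wells and 100% = parthenolide positive control wells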
esBAF inh = Bmi1 luciferase reporter increase in mESCs, primary screen, esBAF inhibitor project, mouse ES cells, Bmi1 luciferase knock-in, single point. 24 h; 100% = twice the neutral-well signal. reporter increase, % at 12.5 µM. 350,000 compounds, 2% hits; in the data active = activation above about 40%;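 also: 0% = median of the plate's neutral control wells and 100% = double that signal; a rise in the Bmi1 reporter signal indicates esBAF inhibition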
Wnt bcat act = Wnt/beta-catenin pathway activators, primary screen, cell-based, plate reader, single point. Wnt/beta-catenin reporter cell assay, activator. activation, % at 9.35 µM. 300,000 compounds, 1.2% hits. AID 743398, 2014; in the data active = activation above about 30%, passing the limit was not always enough;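 also: 0% = neutral control wells and 100% = positive control wells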
Active calls of the source: *; ? = inconclusive; . = not tested or not shown. Only some compounds are listed: those with a hit (about 4.3% of all), similar ones and a draw of the others.

SMILES | SMARCA2 act | FGF22 binding | AF4-AF9 inh | MITF TRPM1 HTS | esBAF inh | Wnt bcat act
O=C(N/N=C/c1ccncc1)c1cccs1 | . | . | . | 11 | 19 | .
COCC#Cc1cnc2c(c1)C(=O)N([C@@H](C)CO)C[C@@H](C)[C@H](CN(C)C(=O)Nc1c(C)noc1C)O2 | . | 0 | -3 | . | 1 | .
Cc1ccc(NC(=O)C2C3CCCCC32)cc1[N+](=O)[O-] (stereo unspecified) | 2 | 0 | 4 | 55 | 42* | 16
N/C(=N\OC(=O)c1ccoc1)c1ccc(Br)cc1 | 7.8* | 0 | -2 | 93* | 44* | 42*
Cc1cccc(OCC(=O)N/N=C2/SCC(=O)N2Cc2ccco2)c1 | 0 | 43* | 1 | 5 | -8 | -4
COc1ccc(N2CCN(c3ccc(NC(=O)/C=C\C(=O)O)cc3)CC2)cc1 | -1 | 0 | 1 | -5 | -5 | 45*
Cn1c2ccccc2c(=O)c2ccc(C#Cc3ccccn3)cc21 | 2 | 0 | -5 | . | . | -1
O=C(CCl)Nc1cccc(Oc2ccccc2)c1 | -2 | 43* | 4 | -65 | 8 | -1
CN(C(=O)c1ccco1)c1nc(-c2ccccc2)cs1 | 5 | 0 | -1 | 130* | 44* | 19
Cc1nc2cc(C(=O)O)ccc2s1 | 4 | . | . | 62 | 73* | .
O=C(Nc1ccccc1)c1ccc(NCCN2C(=O)CCC2=O)c([N+](=O)[O-])c1 | -2 | 42 | -2 | -5 | . | 2
Cc1ccc(OCc2cc(C(=O)N3CCN(C4CCCCC4)CC3)no2)cc1C | 4 | 0 | 1 | 36 | 55* | 11
C[C@@H]1CN([C@@H](C)CO)C(=O)c2cccc(NS(=O)(=O)c3ccccc3)c2O[C@H]1CN(C)C(=O)Nc1ccc(F)cc1 | . | 0 | 0 | . | 7 | .
COc1ccccc1OCC(=O)Nc1ccc2c(c1)OCCO2 | 2 | 0 | -3 | ? | 45* | 4
O=C(NC1CCCC1)N[C@H]1CC[C@@H](CC(=O)N2CCOCC2)O[C@H]1CO | . | 0 | 2 | . | 4 | .
CO[C@H]1CN(C)C(=O)c2cc(NC(=O)C3CC3)ccc2OC[C@@H](C)N(C(C)=O)C[C@H]1C | . | 0 | 0 | . | 4 | .
CNC[C@@H]1Oc2c(NC(=O)c3ccncc3)cccc2C(=O)N([C@H](C)CO)C[C@H]1C | . | 0 | -7 | . | -3 | .
CC(C)(C)c1ccc(C(=O)Nc2ccc([N+](=O)[O-])cn2)cc1 | 2 | 0 | -5 | 107* | . | .
Cc1noc(C)c1NC(=O)Nc1ccc2c(c1)CC(=O)N([C@H](C)CO)C[C@@H](C)[C@H](CN(C)S(=O)(=O)c1ccc(Cl)cc1)O2 | . | 0 | -8 | . | 2 | .
Cc1noc(C)c1NC(=O)Nc1ccc2c(c1)CC(=O)N([C@@H](C)CO)C[C@H](C)[C@@H](CN(C)Cc1ccc(C(F)(F)F)cc1)O2 | . | . | . | . | -3 | .
CCS(=O)(=O)c1ccc2oc(Nc3ccccc3C)nc2c1 | 3 | . | . | ? | 55* | .
C[C@@H]1CN([C@H](C)CO)C(=O)c2cc(-c3ccc(F)cc3)cnc2O[C@H]1CN(C)S(C)(=O)=O | . | 0 | 0 | . | -5 | .
CC(C)NC(=O)c1cc(-c2ccc3c(c2)OCO3)on1 | 3 | 0 | -3 | . | -5 | 43*
Cc1occc1-c1nnc(SCCCC(=O)c2ccc(F)cc2)n1C | -4 | . | . | 0 | 9 | .
Nc1nc(COc2ccccc2)cs1 | 7.9* | 0 | 1 | 34 | 25 | 7
SMILES | SMARCA2 act | FGF22 binding | AF4-AF9 inh | MITF TRPM1 HTS | esBAF inh | Wnt bcat act
Cc1noc(C)c1NC(=O)Nc1ccc2c(c1)C(=O)N([C@H](C)CO)C[C@H](C)[C@H](CN(C)C(=O)CCCN(C)C)OCCCC[C@@H](C)O2 | . | 0 | -2 | . | 3 | .
Cc1ccc(S(=O)(=O)Nc2ccc(O)c3ncccc23)cc1 | 0 | -1 | 26* | -51 | -12 | -11
CC(C)(CO)NCc1ccc(Br)cc1 | -3 | 43* | 0 | -9 | . | -3
CCOC(=O)CC(=O)CSc1nc2c(cc1C#N)CCCCC2 | 6 | . | . | . | 52* | .
Cc1cccc(C(=O)N2CCCC(c3nc(-c4ccc(C)o4)no3)C2)c1 (stereo unspecified) | -1 | 0 | 1 | 55 | 51* | 12
COc1ccc(CC(=O)NCc2nnc(SCc3ccc(C)cc3)n2C)cc1 | 0 | 43* | -1 | -2 | . | -3
C[C@H](CO)N1C[C@H](C)[C@H](CN(C)S(=O)(=O)c2cn(C)cn2)Oc2c(NC(=O)Nc3ccc(F)cc3)cccc2C1=O | . | 0 | -4 | . | . | .
Cc1ccc(Cl)cc1NC(=O)CCCN1C(=O)c2cccnc2C1=O | -3 | 0 | -1 | -7 | . | 0
COc1ccc2c3c(n(C)c2c1)[C@H](CO)NCC31CN(C(=O)c2cccc(F)c2)C1 | . | . | -1 | . | . | .
O=C(C[C@H]1CC[C@@H]2[C@H](COC[C@@H](O)CN2S(=O)(=O)c2cccc(Cl)c2)O1)Nc1ccc(-c2ccccc2)cc1 | . | 1.3* | -3 | . | -5 | .
COc1ccc(CCN2CC(C(=O)NCCc3ccccc3C(F)(F)F)CCC2=O)cc1 (stereo unspecified) | 0 | 0 | 1 | 46 | 49* | 9
CCNC(=O)C[C@H]1CC[C@H]2[C@@H](COc3ccc(NC(=O)Nc4ccccc4F)cc3C(=O)N2C)O1 | . | 0 | -1 | . | -1 | .
CCCN(C)C[C@@H]1OCCCC[C@@H](C)Oc2ccc(NC(=O)Nc3ccc4c(c3)OCO4)cc2C(=O)N([C@H](C)CO)C[C@H]1C | . | -1 | 25* | . | 9 | .
c1ccc(CCCCc2ccncc2)cc1 | -1 | 0 | 0 | 15 | 17 | -7
Nc1ccc(C(=O)N/N=C/c2cn(Cc3ccccc3F)c3ccccc23)cc1 | 0 | 0 | 2 | -6 | 3 | -2
CCC(=O)Nc1ccc2c(c1)ncn2C | -1 | 0 | -2 | 2 | -1 | -2
COc1ccc(NC(=O)Nc2ccc3c(c2)C(=O)N([C@@H](C)CO)C[C@H](C)[C@H](CN(C)C(=O)NC2CCCCC2)OCCCC[C@@H](C)O3)cc1 | . | 0 | -2 | . | 3 | .
CCCc1cn(CC[C@H]2CC[C@@H](NC(=O)C3CCC3)[C@H](CO)O2)nn1 | . | 0 | -4 | . | -1 | .
CCn1c2ccc(C)cc2c2nnc(SCCN3CCOCC3)nc21 | 5 | 0 | 1 | 1 | . | -3
COc1ccc(NC(=O)C#Cc2ccccc2)cc1OC | 2 | -1 | 4 | . | 5 | 1
S=C(c1ccc(-c2ccc(Cl)c(Cl)c2)o1)N1CCOCC1 | . | . | . | 113* | 45* | .
COCC(=O)N(C)C[C@@H]1Oc2ncc(C#Cc3cccnc3)cc2C(=O)N([C@@H](C)CO)C[C@H]1C | . | 0 | -19 | . | -17 | .
COc1cc(C(=O)O/N=C(\N)c2ccc([N+](=O)[O-])cc2)cc(OC)c1OC | 1 | 0 | 1 | -2 | . | 20
O=C(Cc1cccs1)NCc1cccc(Cl)c1 | 7 | 0 | -1 | 61 | 50* | 8
